Bioassay records from PubChem.
MITF TRPM1 inh – inhibitors of MITF-dependent TRPM1 promoter reporter, primary screen, cell-based, SK-MEL-5, single point, luciferase; inhibition, % at 12.5 µM; AID 488899, 2010; hit rate 0.83% among 330,000; SK-MEL-5 TRPM1 promoter luciferase, 24 h;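 active = mean inhibition across replicates of 60% or more, whatever share of single replicates reaches that level; inconclusive = some that reach 60%, reason not given; inactive = mean inhibition across replicates below 60%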
MITF TRPM1 HTS – activators of MITF-driven TRPM1 promoter reporter, primary screen, cell-based, SK-MEL-5, luciferase, single point; activation, % at 12.5 µM; hit rate 0.75% among 300,000; AID 588334, 2011; SK-MEL-5 TRPM1-promoter luciferase, 24 h; % of positive control, neutral wells = 0;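 active = mean activation of at least 80% with every replicate also reaching 80%; inconclusive = mean reaches 80% but some replicate falls short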;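 also: 0% = neutral control wells and 100% = parthenolide positive control wells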
N-glyco inh – increase of ERlucT glycosylation luciferase signal, primary screen, N-linked glycosylation inhibitor project, D54 ERlucT cells, luminescence, set 2; hit rate 0.23% among 360,000; D54 ERlucT glycosylation luciferase reporter, 24 h; percent of 100 nM tunicamycin response; reporter increase, % at 12.5 µM; AID 588692, 2011;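 active = mean luciferase reporter signal, scaled so untreated is 0 and the glycosylation-blocking control 100, at or above a set limit in every replicate; inconclusive = mean reaches the limit but not every replicate does; inactive = mean below the limit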;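 also: luciferase carries N-glycosylation sites so blocking glycosylation raises the light; 0% = median of neutral control wells and 100% = median of 100 nM tunicamycin wells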
Wnt act – Wnt/beta-catenin pathway activators, primary screen, cell-based, plate reader, single point; AID 743398, 2014; Wnt/beta-catenin reporter cell assay, activator; hit rate 1.2% among 300,000; activation, % at 9.35 µM; in the data active = activation above about 30%, passing the limit was not always enough; inconclusive = no clear call, values can overlap the other calls;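 also: 0% = neutral control wells and 100% = positive control wells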
PfHsp90 set2 – growth inhibition of PfHsp90-expressing yeast, primary screen, antimalarial PfHsp90 inhibitor project, S. cerevisiae, BacTiter-Glo luminescence, single point, set 2 | BacTiter-Glo ATP, 48 h; yeast lacking PDR1 and PDR3 efflux regulators | inhibition, % at 9.4 µM | hit rate 0.32% among 310,000 | AID 504621, 2011;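 active = every replicate shows inhibition above about 80%, whatever the replicate mean, limit read from the data; inconclusive = mean inhibition reaches the set limit but some replicate falls short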;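 also: 0% = DMSO neutral controls and 100% = 20 µM radicicol positive controls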
NSD2 HMT inh – NSD2 histone methyltransferase inhibitors, primary screen, biochemical, AlphaScreen, single concentration, set 2; Histone-lysine N-methyltransferase NSD2 (Homo sapiens), O96028; NSD2 peptide methylation, 120 min; inhibition, % at 12.5 µM; hit rate 0.54% among 310,000; AID 743445, 2014; in the data active = inhibition above about 50%
The depositor's hits bear a star; ? = inconclusive; nt = no result given. An excerpt weighted towards active compounds, which were near 2.9% of everything screened.

SMILES	MITF TRPM1 inh	MITF TRPM1 HTS	N-glyco inh	Wnt act	PfHsp90 set2	NSD2 HMT inh
COc1ccc(-c2cc(-c3ccc(Cl)cc3)n[nH]2)c(O)c1	-114	122*	-7	41*	1	0
COc1cccc(/C=N/Nc2cc(Cl)nc(C)n2)c1O	-48	52	-2	1	-19	-1
Cc1cc(NC(=O)C(C)SCC(=O)OCC(=O)Nc2c(C)cccc2C(C)C)no1 (stereo not given)	nt	nt	0	1	6	2
O=C(Nc1ccccc1)C1=C(c2ccccc2)S(=O)(=O)CCS1(=O)=O	81*	-80	-4	-2	10	6
O=C(Nc1nc(-c2ccccc2)c(-c2ccccc2)o1)c1ccc(F)cc1	29	-29	3	-6	105*	0
CCN1C(=O)CSc2ccc(C(=O)NC3CCCCC3)cc21	-7	8	1	nt	6	-3
CCCC(=O)N1CCN(Cc2ccc3c(c2)OCO3)CC1	-11	13	3	nt	2	-3
CC(OC(=O)c1cccs1)C(=O)NCc1ccccc1 (stereo not given)	10	-8	0	53*	-10	-3
Cc1cc(OCCn2cncn2)ccc1[N+](=O)[O-]	-3	nt	-2	1	2	-4
CSCc1ccc(C(=O)NCCSc2ccc(Br)cc2)cc1	-115	108*	-1	?	11	-6
COc1ccc2nc(NC(=O)C3CCN(S(=O)(=O)c4cccc5nsnc45)CC3)sc2c1	74*	-73	-13	-13	-9	nt
Cc1ccccc1NC(=O)OCCN1CCCC12CCC(c1ccccc1)CC2 (stereo not given)	nt	nt	nt	nt	nt	-2
CCOC(=O)c1cc2[nH]c3ccccc3c2[n+](-c2ccc([N+](=O)[O-])cc2)c1C	-4	6	15	nt	-4	-5
C=CCn1cc(CN2CCC(C(=O)Nc3cccc(-c4cccc(Cl)c4)c3)CC2)c(C)n1	75*	-77	-2	-4	-13	-1
Cc1cc(S(=O)(=O)Nc2nc(CN3CCOCC3)nc3sc4c(c23)CCC4)ccc1F	10	-7	2	-4	nt	3
COC(=O)c1cc2c(c3c4cc(C)ccc4n(S(=O)(=O)c4ccc(OC)cc4)c13)C(=O)N(Cc1ccccc1)C2	nt	nt	nt	-5	nt	nt
O=C(NC1CCCCCC1)c1c2c(nc3ccccc13)CCN(Cc1ccccc1)C2	7	-9	?	-9	11	0
Oc1c(C(c2ccccn2)N2CCCCC2)cc(Cl)c2cccnc12 (stereo not given)	25	-29	14	59*	5	32
CC(C)OC(=O)CSc1nnc(C2CCCCC2)n1N	14	nt	3	42*	-5	-4
CC(C)c1cc(C(C)C)c(S(=O)(=O)NCC(=O)N2CCN(c3ncccn3)CC2)c(C(C)C)c1	nt	nt	nt	nt	nt	-3
Cc1ccc(/C=C2\SC(=S)N(CCCC(=O)Nc3ccccn3)C2=O)cc1	79*	-79	-4	nt	nt	0
COC(=O)C1=C(C)N(C)C(=NCc2ccc(C(F)(F)F)cc2)NC1c1ccc(Cl)cc1 (stereo not given)	nt	nt	nt	-9	nt	nt
Cc1cc(C(=O)CSc2n[nH]c(N)n2)c(C)n1-c1cccc(F)c1	-28	30	-3	-2	nt	7
COc1ccc(-c2cc3ccc(OCC(C)=O)cc3oc2=O)cc1	-84	64	-12	34*	-15	2
COc1ccccc1C(=O)Nc1ccc(Br)cc1C	-38	40	3	37*	5	-3
SMILES	MITF TRPM1 inh	MITF TRPM1 HTS	N-glyco inh	Wnt act	PfHsp90 set2	NSD2 HMT inh
O=C(O)COc1ccc2nsnc2c1Cl	-8	8	1	nt	nt	-1
O=C(O)CCCC1(C(=O)O)CCCC1	14	-14	1	1	4	-2
Cc1ccccc1NC(=O)c1ccc2c(c1)N(C)CCS2	nt	nt	-1	23	-6	nt
CCN1C(=O)S/C(=C\c2ccc(N3CCOCC3)cc2C)C1=O	-66	66	-8	81*	2	0
COc1ccc(C2(CNC(=O)c3cc(OC)c(OC)c(OC)c3)CCCC2)cc1OC	1	nt	35*	-2	-17	1
C/C(=N\OC(=O)NC(C)C)c1sc(-c2ccccc2)nc1C	-91	105*	-3	-2	-5	-3
CN=C1S/C(=C\c2ccc(O)c(OC)c2)C(=O)N1C	nt	nt	-1	52*	nt	-2
C/C(=N\NC(=O)c1ccccn1)c1ccc(Cl)cc1	nt	nt	-10	47*	nt	-2
O=C(NCCSc1ccc(Br)cc1)c1ccccc1	-16	17	-3	-2	3	-2
O=C(CSc1oc(-c2ccco2)nc1S(=O)(=O)c1ccc(Cl)cc1)NCC1CCCO1 (stereo not given)	4	0	-1	-13	5	6
CCOC(=O)N1CCN(C2=C(NS(=O)(=O)c3ccc(C)cc3)C(=O)c3ccccc3C2=O)CC1	56	-55	-7	0	1	64*
COc1cc(OC)nc(-n2ncc(Br)c(Br)c2=O)n1	93*	-92	-17	-13	19	-1
Cc1ccc(S(=O)(=O)NC(C(=O)O)c2ccccc2)cc1 (stereo not given)	4	-1	0	-7	-10	38
O=C(OCc1ccc(Br)cc1)c1cccnc1Cl	0	-2	0	0	12	6
Brc1ccc2c(c1)OCCOCCOc1cc(Br)ccc1OCCOCCOCCO2	6	-9	22	nt	10	nt
COc1ccc(-c2n(CC(=O)OC3CC(C)CCC3C(C)C)c3ccccc3[n+]2C)cc1 (stereo not given)	91*	-91	12	-3	5	-1
COc1ccc(NC(=O)Nc2ccccc2SC)cc1	-32	35	3	40*	-1	2
CC(C)(C)c1ccc(-c2nnc(N)s2)cc1	-61	60	-7	9	-9	-5
CN1CCS/C1=C/C=C1\SC(=S)N(CC(=O)O)C1=O	-9	9	1	-3	9	10
Cc1ccc2[nH]c3c(c2c1)CCC3=O	7	-6	2	nt	4	2
CC(=O)c1cccc(NC(=S)N2CCC(Cc3ccccc3)CC2)c1	12	-11	-4	-2	-5	-2
Cc1ccc(NC(=O)CCC(=O)c2cccs2)cc1	-28	nt	2	41*	13	0
CCC[C@H]1[C@@H](NC(=O)c2ccc(Cl)c(C(F)(F)F)c2)CC[C@@]23CCCN2C(=O)CCC[C@@H]13	nt	nt	nt	nt	nt	-3
COC(=O)[C@]12C[C@H](CC(=O)N3CCCC3)C(=O)N(Cc3ccccc3)C1=C[C@H](C(C)(C)C)O[C@@H]2C	nt	nt	nt	-3	nt	nt
